Composite z-score data for eleven compounds are collected here from PubChem BioAssay.

A short description of this test: small-molecule microarray binders of probe aNog, primary screen, biochemical, biotinylated probe, 635/667 nm fluorescence (AID 1115).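 Also: probe is biotinylated aNog protein used at 0.15 µg/mL for 1 h at 4 C; z-score combines 667 nm fluorescence of each spot with its signal to noise.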 The note with it: higher = more signal.
Regarding `O=C1O[C@H](c2ccccc2)[C@H](c2ccccc2)N2[C@H]1[C@@H](C(=O)NC[C@H](O)c1ccccc1)[C@]1(C(=O)Nc3ccc(C#CC4(O)CCCCCC4)cc31)[C@H]2c1ccccc1OCCO`, the composite z-score came out at 0.52.
As to `C=C(/C(=C/C[C@@H](OC(=O)c1ccncc1)c1ccc(CO)o1)c1cc(C(=O)OC)ccc1OC)C(C)C`, the composite z-score was 0.107.
Under `COc1ccc([Si](C)(C)[C@@H]2[C@@H](CCO)O[C@]3(C(=O)N(Cc4ccccc4)c4ccc(N(C=O)c5ccccc5)cc43)[C@H]2C)cc1` stands -0.0036.
For `CCCCCCC#C[Si](O[C@H](c1ccccc1)c1cn([C@H](C)c2ccccc2)nn1)(C(C)C)C(C)C`, the composite z-score is -0.139.
In the case of `[N-]=[N+]=NCc1ccccc1[C@@H]1OC(c2ccc(OCCCO)cc2)=N[C@]1(Cc1ccccc1)C(=O)O` it was -0.419; in that of `CCCC[C@@H]1C[C@H]1[C@@H](NC(=O)c1ccccc1)c1ccc(-c2ccccc2)cc1`, -0.421.
In turn, `Cc1ccc(S[C@]2(C(=O)NCCN3CCOCC3)CC(=O)N(C3CCCCC3)[C@@H]2c2ccc(CO)cc2)cc1` returned a composite z-score of 0.0373.
`CC(C)NC(=O)[C@@]1(c2ccc([N+](=O)[O-])cc2)CC(=O)N(C(C)C)[C@@H]1c1ccc(CO)cc1` had a composite z-score of -0.311.
`C=CCN1Cc2ccccc2C[C@@]2(COC(c3ccc(OCCCO)cc3)=N2)C1=O` showed a composite z-score of 0.373.
Under `COCCn1c(C(=O)N2CCCC2)cc2c1C[C@H]1CN(C(=O)c3ccccc3)[C@@](Cc3ccc(OC)cc3)(C(=O)OC)[C@@H]21` stands -0.401.
Take `C=C[C@@H](C)[C@@H](OC(=O)Nc1ccc(OC)cc1)c1ccc(O)c2ccccc12`: the composite z-score is -0.409.
